In PubChem BioAssay (NCI):
The panel holds about 79,000 compounds, 15% with a hit somewhere; the sample as a whole holds those more often. Activity calls are given as the source filed them. Cut-off read from the data, not from the text of the source: active = growth inhibition above about 70%; inactive = the rest.

Test: NCI Yeast Anticancer Drug Screen. Data for the rad50 strain (AID 155);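 note: 0% = growth of vehicle-only cultures of the same strain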
Details: S. cerevisiae rad50 strain growth inhibition; at 5.0 µM (retest, dose inferred, filed as 0.5); stronger effect = higher value
How it was run: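 Cells are treated with compound, grown, and their growth is then scored against vehicle-only cultures of the same repair-deficient yeast strain.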

SMILES | growth inhibition
COC(=O)C1C(c2ccccc2)=N[C@@H](c2ccccc2)[C@H]1C(=O)OC (stereo not given in full) | 2% (inactive)
CCCCCCCCCC(C)CC(=O)NCCCN(C)CCCCN(C)C (stereo not given) (tested in a mixture with another compound) | -24% (inactive)
Cc1ccc(N=C2SC(=S)N(CCC[N+](C)(C)C)C2=Nc2ccc(C)cc2)cc1 | -5% (inactive)
N#CSc1ccc(O)c2ccccc12 | 75% (active)
CCCCCC1OC(CCCCC)OC(CCCCC)O1 (stereo not given) | -10% (inactive)
ClC1(c2ccccc2)c2ccccc2-c2ccccc21 | -26% (inactive)
CCN(CC)c1ccc(NC(CC(O)c2ccccc2)c2ccccc2)cc1 (stereo not given) | -14% (inactive)
CCCCCCC[n+]1ccc(C(=O)c2ccccc2)cc1 | 99% (active)
O=c1[nH][nH]c(=O)c2c1nc(SCc1ccccc1)n2Cc1ccccc1 | -3% (inactive)
CCOC(=O)C(NNc1ccccc1)C(c1ccccc1)[P+](c1ccccc1)(c1ccccc1)c1ccccc1 (stereo not given) | 78% (active)
CC(C)/C=C1\CCC(CN2CCOCC2)C1=O (stereo not given) | 24% (inactive)
CCc1cc2nc3c(=O)[nH]c(=O)nc-3n(CCN(CCO)CCO)c2cc1CC | 5% (inactive)
c1ccc2c(c1)OCC(CN1CCN(CC3COc4ccccc4O3)CC1)O2 (stereo not given) | 41% (inactive)
CNC(C)C(=O)c1ccc2ccc3ccccc3c2c1 (stereo not given) | -3% (inactive)
O=[N+]([O-])c1ccc(N=C(Cl)C(Cl)(c2ccccc2)c2ccccc2)cc1 | 14% (inactive)
O=[N+]([O-])c1ccc2c(c1)Cc1cc(Cl)ccc1-2 | 7% (inactive)
CCCCCCOC(=O)Nc1ccc(S(=O)(=O)N2CCCCC2)cc1 | -7% (inactive)
CCCCCCCCCCCOc1cccc(N2C(N)=NC(N)=NC2(C)C)c1 | 99% (active)
O=Nc1c(NO)c2ccccc2c2ccccc12 | 5% (inactive)
CCCCCCCCCCCCCCCCOS(=O)(=O)O | 24% (inactive)

SMILES | growth inhibition
CCCCCCCCCCCCCCCCCC[N+](C)(C)Cc1ccc(C[N+](C)(C)CCCCCCCCCCCCCCCCCC)cc1 | -5% (inactive)
NNc1ccc2ccccc2n1 | -4% (inactive)
Cc1cc(NC(=S)SCc2ccc(F)cc2)c([N+](=O)[O-])cc1C | 57% (inactive)
COC(=O)/C(=C\c1cn(C(C)=O)c2ccccc12)P(=O)(OC)OC | 9% (inactive)
O=C(Nc1ccccc1)c1ccccc1O | 2% (inactive)
CC(=O)c1c2c(cc3c1CC1(Cc4ccccc4C1=O)C3)CCC2 (stereo not given) | -4% (inactive)
CC(=O)c1c(-c2ccco2)c(C#N)c(=S)n(C2OC(CO)C(O)C(O)C2O)c1-c1ccccc1 (stereo not given) | -9% (inactive)
CC1(C)OC2C(CO)OC(n3ncc(=S)[nH]c3=O)C2O1 (stereo not given) | -4% (inactive)
C=C(C)C1CC/C(C)=C/CCC2(C)OC2CC/C(CO)=C\C1O (stereo not given) | 52% (inactive)
CC(C)CCSc1ncnc2nc[nH]c12 | 1% (inactive)
COC(=O)C1(Cc2ccc3c(c2)CCC3)Cc2ccc3c(c2C1O)CCC3 (stereo not given) | -2% (inactive)
Nc1ccc(C(=O)NN2C(=O)C(Cl)C2c2cc(Br)cc(Br)c2O)cc1 (stereo not given) | -3% (inactive)
COc1ccc(SC2=C(N(C)C(C)=O)C(=O)c3ccccc3C2=O)cc1 | 98% (active)
O=[N+]([O-])c1ccc(N/N=C/CCCCCCCCCCBr)c([N+](=O)[O-])c1 | -4% (inactive)
O=C(c1ccccc1)c1cccc2ccccc12 | 5% (inactive)
O=S1(=O)CCc2ccccc2C(Br)C1Br (stereo not given) | 13% (inactive)
CC(/C=N/NS(=O)(=O)c1ccc(C)cc1)=C(c1ccccc1)c1ccccc1 | 18% (inactive)
Cc1cc(CC(O)(C(F)(F)F)C(F)(F)F)cc(CC(O)(C(F)(F)F)C(F)(F)F)n1 | 12% (inactive)
O=S(=O)(c1cc(Cl)c(Cl)cc1Cl)N(CCCCCN(S(=O)(=O)c1cc(Cl)c(Cl)cc1Cl)S(=O)(=O)c1cc(Cl)c(Cl)cc1Cl)S(=O)(=O)c1cc(Cl)c(Cl)cc1Cl | -9% (inactive)
O=c1cc(-c2ccccc2)oc2ccc(-c3ccc4oc(-c5ccccc5)cc(=O)c4c3)cc12 | 8% (inactive)

Same assay, conditions: S. cerevisiae rad50 strain growth inhibition; at 50.0 µM (retest, dose inferred, filed as 5.0); stronger effect = higher value

SMILES | growth inhibition
COC(=O)C1C(c2ccccc2)=N[C@@H](c2ccccc2)[C@H]1C(=O)OC (stereo not given in full) | -3% (inactive)
CCCCCCCCCC(C)CC(=O)NCCCN(C)CCCCN(C)C (stereo not given) (tested in a mixture with another compound) | 67% (inactive)
Cc1ccc(N=C2SC(=S)N(CCC[N+](C)(C)C)C2=Nc2ccc(C)cc2)cc1 | 99% (active)
N#CSc1ccc(O)c2ccccc12 | 79% (active)
CCCCCC1OC(CCCCC)OC(CCCCC)O1 (stereo not given) | 33% (inactive)
ClC1(c2ccccc2)c2ccccc2-c2ccccc21 | 98% (active)
CCN(CC)c1ccc(NC(CC(O)c2ccccc2)c2ccccc2)cc1 (stereo not given) | 1% (inactive)
CCCCCCC[n+]1ccc(C(=O)c2ccccc2)cc1 | 99% (active)
O=c1[nH][nH]c(=O)c2c1nc(SCc1ccccc1)n2Cc1ccccc1 | -4% (inactive)
CCOC(=O)C(NNc1ccccc1)C(c1ccccc1)[P+](c1ccccc1)(c1ccccc1)c1ccccc1 (stereo not given) | 99% (active)
CC(C)/C=C1\CCC(CN2CCOCC2)C1=O (stereo not given) | 36% (inactive)
CCc1cc2nc3c(=O)[nH]c(=O)nc-3n(CCN(CCO)CCO)c2cc1CC | 3% (inactive)
c1ccc2c(c1)OCC(CN1CCN(CC3COc4ccccc4O3)CC1)O2 (stereo not given) | 57% (inactive)
CNC(C)C(=O)c1ccc2ccc3ccccc3c2c1 (stereo not given) | 24% (inactive)
O=[N+]([O-])c1ccc(N=C(Cl)C(Cl)(c2ccccc2)c2ccccc2)cc1 | 97% (active)
O=[N+]([O-])c1ccc2c(c1)Cc1cc(Cl)ccc1-2 | 6% (inactive)
CCCCCCOC(=O)Nc1ccc(S(=O)(=O)N2CCCCC2)cc1 | 47% (inactive)
CCCCCCCCCCCOc1cccc(N2C(N)=NC(N)=NC2(C)C)c1 | 91% (active)
O=Nc1c(NO)c2ccccc2c2ccccc12 | 96% (active)
CCCCCCCCCCCCCCCCOS(=O)(=O)O | 99% (active)

SMILES | growth inhibition
CCCCCCCCCCCCCCCCCC[N+](C)(C)Cc1ccc(C[N+](C)(C)CCCCCCCCCCCCCCCCCC)cc1 | 22% (inactive)
NNc1ccc2ccccc2n1 | 98% (active)
Cc1cc(NC(=S)SCc2ccc(F)cc2)c([N+](=O)[O-])cc1C | 98% (active)
COC(=O)/C(=C\c1cn(C(C)=O)c2ccccc12)P(=O)(OC)OC | 21% (inactive)
O=C(Nc1ccccc1)c1ccccc1O | 93% (active)
CC(=O)c1c2c(cc3c1CC1(Cc4ccccc4C1=O)C3)CCC2 (stereo not given) | 79% (active)
CC(=O)c1c(-c2ccco2)c(C#N)c(=S)n(C2OC(CO)C(O)C(O)C2O)c1-c1ccccc1 (stereo not given) | 12% (inactive)
CC1(C)OC2C(CO)OC(n3ncc(=S)[nH]c3=O)C2O1 (stereo not given) | 28% (inactive)
C=C(C)C1CC/C(C)=C/CCC2(C)OC2CC/C(CO)=C\C1O (stereo not given) | 89% (active)
CC(C)CCSc1ncnc2nc[nH]c12 | 6% (inactive)
COC(=O)C1(Cc2ccc3c(c2)CCC3)Cc2ccc3c(c2C1O)CCC3 (stereo not given) | 94% (active)
Nc1ccc(C(=O)NN2C(=O)C(Cl)C2c2cc(Br)cc(Br)c2O)cc1 (stereo not given) | 64% (inactive)
COc1ccc(SC2=C(N(C)C(C)=O)C(=O)c3ccccc3C2=O)cc1 | 99% (active)
O=[N+]([O-])c1ccc(N/N=C/CCCCCCCCCCBr)c([N+](=O)[O-])c1 | -3% (inactive)
O=C(c1ccccc1)c1cccc2ccccc12 | 29% (inactive)
O=S1(=O)CCc2ccccc2C(Br)C1Br (stereo not given) | 98% (active)
CC(/C=N/NS(=O)(=O)c1ccc(C)cc1)=C(c1ccccc1)c1ccccc1 | 87% (active)
Cc1cc(CC(O)(C(F)(F)F)C(F)(F)F)cc(CC(O)(C(F)(F)F)C(F)(F)F)n1 | 99% (active)
O=S(=O)(c1cc(Cl)c(Cl)cc1Cl)N(CCCCCN(S(=O)(=O)c1cc(Cl)c(Cl)cc1Cl)S(=O)(=O)c1cc(Cl)c(Cl)cc1Cl)S(=O)(=O)c1cc(Cl)c(Cl)cc1Cl | -3% (inactive)
O=c1cc(-c2ccccc2)oc2ccc(-c3ccc4oc(-c5ccccc5)cc(=O)c4c3)cc12 | 40% (inactive)
